# According to PubChem BioAssay AID1220 (Sanford-Burnham Center for Chemical Genomics, 2008):
# The whole screen tested about 190,000 compounds, of which about 1,300 (0.68%) were called active. The sample holds actives, similar compounds and a random draw of the others, so the mix is not that of the screen. A number with no mark means an inactive call. No stated cut-off is given here; in the data, active means inhibition above about 50%; inactive means the rest.
# Molecular target: Mannose-6-phosphate isomerase (Homo sapiens) (UniProt P34949)
# Sequence (P34949 whole entry, looked up): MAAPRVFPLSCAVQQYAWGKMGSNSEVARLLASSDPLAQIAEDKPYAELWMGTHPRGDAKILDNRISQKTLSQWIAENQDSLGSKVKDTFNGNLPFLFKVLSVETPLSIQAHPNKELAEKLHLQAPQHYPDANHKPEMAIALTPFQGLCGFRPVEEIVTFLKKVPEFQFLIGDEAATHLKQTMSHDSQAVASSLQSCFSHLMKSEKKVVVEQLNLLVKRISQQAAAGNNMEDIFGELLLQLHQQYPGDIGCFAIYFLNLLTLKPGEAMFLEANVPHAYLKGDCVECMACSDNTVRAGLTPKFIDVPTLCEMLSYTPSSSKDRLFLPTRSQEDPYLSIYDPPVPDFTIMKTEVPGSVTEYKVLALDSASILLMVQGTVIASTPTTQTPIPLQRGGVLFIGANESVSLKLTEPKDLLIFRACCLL
# Experiment: human PMI inhibitors, high substrate, primary screen, biochemical, fluorescence intensity, high mannose 6-phosphate (AID 1220)
# Settings: recombinant PMI enzyme, coupled fluorescence intensity; at 20 µM; stronger effect = higher value
row,SMILES,inhibition
1,CC1(C)Cc2ccccc2C2=C(C(=O)N3CCCCCC3)C(=O)C(=O)N21,60.5% (active)
2,COCCNC(=O)NC(=O)CN1CCCc2ccccc21,6.7%
3,CO[C@H]1C=CO[C@@]2(C)Oc3c(C)c(O)c4c(O)c(c(C=NN5CCN(C)CC5)c(O)c4c3C2=O)NC(=O)C(C)=CC=C[C@H](C)[C@H](O)[C@@H](C)[C@@H](O)[C@@H](C)[C@H](OC(C)=O)[C@@H]1C,42.7%
4,COC(=O)c1sccc1NC(=S)Nc1cc(OC)ccc1OC,41.2%
5,O=C1CN2NC(=S)N(c3ccccc3)C2=CN1c1ccc(Cl)cc1,-1.1%
6,Cc1ccc(S(=O)(=O)Nc2nc3ccc(S(=O)(=O)N4CCCC4)cc3s2)cc1,-22.6%
7,Cc1c(NC(=O)CN2CCN(c3ccccc3)CC2)c(=O)n(-c2ccccc2)n1C,-8.2%
8,CCOC(=O)c1c(-c2ccc(C)o2)csc1NC(=O)CN1CCCCC1,20.2%
9,c1ccc(CC2CNc3ccccc3CN2)cc1 (configuration not stated),-7%
10,COCCNC(=O)C(C(=O)c1ccc(F)cc1)n1cc(C)ccc1=O (configuration not stated),19.5%
11,COc1cc(C(c2oc(CO)cc(=O)c2O)c2oc(CO)cc(=O)c2O)cc(OC)c1OC,-11.4%
12,CN(CC(=O)Nc1ccc(F)cc1)c1ccc(S(=O)(=O)N2CCCC2)cn1,1.4%
13,C=CCn1c(Cc2ccc(OC)cc2)nnc1SCC(=O)NCCc1ccccc1,-0.7%
14,Cc1ccc(N=C2NC(=O)c3cc([N+](=O)[O-])ccc32)cc1,6.9%
15,CC(=O)Nc1ccc(S(=O)(=O)Nc2c(C)n(C)n(-c3ccccc3)c2=O)cc1,4.8%
16,Cc1ccc(C)c(S(=O)(=O)N2CCN(Cc3ccc(O)c4ncccc34)CC2)c1,19.7%
17,Cc1cc(N/N=C/c2ccccc2O)nc(-c2ccccc2O)n1,48.2%
18,O=C(CS(=O)CC(=O)N(c1cccc(F)c1)C(C(=O)NC1CCCCC1)c1ccco1)Nc1ccc(F)cc1 (configuration not stated),-6.4%
19,O=C(CCCN1C(=O)/C(=C\c2ccco2)SC1=S)Nc1ccc2ccccc2c1,-8.1%
20,CN(C)c1cccc2c(/C=N/O)ccc(N(C)C)c12,51.7% (active)
21,O=C(C1=C[C@H](c2csc3ccccc23)C[C@H](OCCCCO)O1)N1CCOCC1,9.5%
22,C=CCc1cc(/C=N/NC(=O)CSc2nnc(CCCc3ccc(OC)cc3)o2)cc(OC)c1O,-3.4%
23,O=C1CCCC(O)=C1C=NCc1ccccc1,-2.2%
24,CCc1ccc(C2C(C#N)=C(N)N(N(C)C)C3=C2C(=O)CCC3)s1 (configuration not stated),59.7% (active)
25,COCCOC(=O)C1=C(C)N=C2SCCC(=O)N2C1c1cccc(Br)c1 (configuration not stated),1.8%

row,SMILES,inhibition
1,COC1CCCN(Cc2cn(C)nc2-c2ccc(Oc3ccccc3)cc2)C1 (configuration not stated),8.1%
2,CCOc1cc(NC(=S)NCc2ccco2)c(OCC)cc1NC(C)=O,7.1%
3,CC(C)N1CCN(c2ccncc2S(=O)(=O)N2CCOCC2)CC1,-5.7%
4,Cc1cccc(N)c1-c1c(C)cccc1N,5.8%
5,Cc1ccc(C)c(N=Cc2cc3c(cc2[N+](=O)[O-])OCO3)c1,41.6%
6,Cc1c2c(c(C)n1C)C(C(=O)NC1CCCCC1)N(Cc1ccccc1)C2=O (configuration not stated),-4.7%
7,Nc1nc2n(n1)C(=O)CC(c1ccccc1[N+](=O)[O-])N2 (configuration not stated),9.2%
8,Fc1ccc(C2=Nc3cccc4cccc(c34)N2)cc1,45.2%
9,COc1ccc(NC(=O)/C=C/c2ccc3c(c2)OCO3)cc1,8.9%
10,NC(=O)c1ccc(Oc2cccc3cccnc23)c([N+](=O)[O-])c1,50.2% (active)
11,CC(=O)Oc1cc2oc(=O)cc(C)c2cc1OC(C)=O,55.7% (active)
12,COc1cccc(NC(=O)C2CCCCC2)c1,5.6%
13,Cc1cc(C)c2cc(CNC3CCCC3)c(Cl)nc2c1,3.4%
14,O=C(CN1C(=O)NC2(CCCCCC2)C1=O)NC1CCCCCCC1,-3.9%
15,Cc1ncoc1C(=O)Nc1ccccc1-c1ccccc1,-4.1%
16,CN1CCN(C(c2ccccn2)c2cc(Cl)c3cccnc3c2O)CC1 (configuration not stated),43.8%
17,Cc1ccc(NCc2nnc(SCC(=O)NCc3ccco3)n2CC2CCCO2)c(C)c1 (configuration not stated),8%
18,Cc1nc(Nc2ccc(Cl)cc2)c2nnn(Cc3ccccc3)c2n1,3.1%
19,Cc1cc2ncn(CCOc3ccccc3C#N)c2cc1C,0.3%
20,CCCC1C2CN(C(C)C)CC=C2C(C#N)=C(N)C1(C#N)C#N (configuration not stated),60.7% (active)
21,Cc1nn(-c2ccccc2)c(C)c1/C=C/C(=O)OCC(=O)NC1CCS(=O)(=O)C1 (configuration not stated),-6.3%
22,CCN1CCN(c2cc(C)c3cc(NC(=S)NCCCN4CCc5ccccc5C4)ccc3n2)CC1,27.2%
23,CC(=O)c1ccc(NC(=S)N2CCN(c3cccc(Cl)c3)CC2)cc1,-8.9%
24,CCC(C(=O)Nc1cnccn1)c1ccccc1 (configuration not stated),4%
25,Nc1cc(N)c(OCC(F)(F)F)cc1OCC(F)(F)F,55.8% (active)

row,SMILES,inhibition
1,O=C(O)CCc1ccc(-c2cccs2)n1CCc1ccccc1,3.8%
2,CN(C)c1ccc(N/C=C/C(=O)C(C)(C)C)cc1,12.9%
3,CC(C)NS(=O)(=O)c1ccc(NC(=S)NC(=O)c2cccc([N+](=O)[O-])c2)cc1,-2.9%
4,Cc1ccc2cc(CCNC(=O)Cc3cccs3)c(=O)[nH]c2c1,-0.6%
5,CC(=O)c1cc2cc(O)ccc2o1,1.7%
6,O=C(Nc1ccccc1)C1=C[C@H](c2csc3ccccc23)C[C@H](OCCCCO)O1,12.8%
7,O=c1[nH]ncc(N2CCCCC2)c1Cl,12.3%
8,CCSC1=C(C#N)C(c2ccc3c(c2)OCO3)C2=C(CCCC2=O)N1 (configuration not stated),7.2%
9,CN(C)c1ccc(NC(=O)c2cn(-c3ccccc3)nc2-c2cccs2)cc1,13.7%
10,CC1=CC2(O)OCCN(CCO)C2=CC1=O (configuration not stated),57.4% (active)
11,O=C(N/N=C/C(Br)=C/c1ccccc1)C1CC1,14.3%
12,Cc1ccc(C(=O)N2CCOCC2)cc1S(=O)(=O)Nc1cccc(C)c1C,-7%
13,COC(=O)c1ccccc1NC1OC(=O)c2ccccc21 (configuration not stated),8.6%
14,Cc1cc(N=Cc2cc(Cl)ccc2O)no1,14.2%
15,COc1ccc(CC(=O)NC2CC(C)(C)NC(C)(C)C2)cc1,-9%
16,CC(=O)N1CCC(=NNS(=O)(=O)c2ccc(C)c([N+](=O)[O-])c2)CC1,-31.5%
17,O=C(NCc1ccccc1)C1=C[C@@H](c2coc3ccccc3c2=O)C[C@@H](OCCCCO)O1,8.5%
18,COC(=O)c1nc2ccc(N3CCOCC3)cc2c(C)c1C(=O)OC,64.4% (active)
19,CC(C)NC(=O)c1ccccc1NC(=O)Cc1ccc(Cl)cc1,-7.2%
20,CN(C)CCCN1C(=O)c2cccc3c(Br)ccc(c23)C1=O,52% (active)
21,O=C(O)c1ccccc1NS(=O)(=O)c1ccc2c3c(cccc13)C(=O)N2,-2%
22,CCNC(=S)Nc1cc(OCC)c(N2CCOCC2)cc1OCC,58% (active)
23,COC(=O)c1c(-c2ccc(C)cc2)csc1NC(=O)C1CC=CCC1C(=O)O (configuration not stated),2.6%
24,CCOc1cc(NC(=S)Nc2cccc(OC)c2)c(OCC)cc1NC(=O)C(C)C,45.4%
25,Cc1cc(O)c(C=Nc2ccc(Cl)cn2)c(=O)o1,-60.9%

row,SMILES,inhibition
1,COc1cc(CN2CCN(C(=O)CC(C)C)CC2)cc(OC)c1OC,-4.9%
2,O=[N+]([O-])c1ccc(N2CCCC2)cc1N1CCCC1,50.2% (active)
3,CCN(CC)CCCNC1=C(Cl)C(=O)c2ccccc2C1=O,58.1% (active)
4,CCCNC(=O)c1ccc2nc(-c3ccccc3)c(-c3ccccc3)nc2c1,11.1%
5,CC(C)CN(C(=O)CN1CCN(c2ccc(F)cc2)CC1)c1c(N)n(CC(C)C)c(=O)[nH]c1=O,-8.7%
6,O=[N+]([O-])c1ccc(N2CCOCC2)cc1N1CCCCC1,-3.2%
7,CC(C)CC(=O)O/N=C1\C(=O)N(Cc2ccc(Cl)cc2)c2ccc([N+](=O)[O-])cc21,22.3%
8,COCCNC(=O)Cn1nc(C(F)(F)F)cc1C,21.9%
9,COc1nc(Nc2cccc([N+](=O)[O-])c2)nc(OC)n1,11.7%
10,COc1ccc(NC(=S)NCCN2CCOCC2)cc1,-3.1%
11,NS(=O)(=O)c1ccc(CCNC(=O)COC(=O)/C=C/c2ccc(Cl)cc2)cc1,0.2%
12,Cc1sc2cc3c(c(C(=O)c4ccccc4)[n+]2c1C)-c1cccc2cccc-3c12,-1.5%
13,Cc1ccc(Nc2cc(C)nc3c(C)ccc([N+](=O)[O-])c23)cc1,10.2%
14,Cc1ccc(NCCC(=O)c2cccc([N+](=O)[O-])c2)cc1,39.2%
15,COC(=O)C1=C(C)N(C)C(=O)NC1c1cc2c(cc1[N+](=O)[O-])OCO2 (configuration not stated),42.7%
16,COc1ccc(NC(=O)NS(=O)(=O)c2ccc(C)cc2)c(OC)c1,57.2% (active)
17,CCCC(=O)Nc1ccccc1N1CCN(C(=O)C(C)C)CC1,-0.1%
18,COc1c(O)ccc(C2NC(=O)NC(C)=C2C(=O)Nc2ccccc2C)c1[N+](=O)[O-] (configuration not stated),49.8%
19,O=C(c1cc2nc(-c3ccc(Cl)cc3)cc(C(F)(F)F)n2n1)N1CCOCC1,9.1%
20,O=C(Cn1ccccc1=O)c1ccc(Cl)cc1,-5.5%
21,Cc1ccc([N+](=O)[O-])c2cccnc12,13.6%
22,CC(C)CN(Cc1c(O)ccc2c3c(c(=O)oc12)CCC3)CC(C)C,10%
